Compound activity deposited in PubChem by National Center for Advancing Translational Sciences (NCATS).
gsp ag: agonists of gsp mutant (McCune-Albright syndrome); Potency, µM (doses to about 76.9 µM), actives largely listed as activators; actives 0.13% (n = 340,000); gsp mutant cells, cAMP HTRF, 30 min; active = well fitted activation curve with a large enough effect; inconclusive = small, poorly fitted or top-dose-only effect, or another doubt; inactive = no such curve, though single readings can be large or run the other way; cell line not stated here;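 also: phosphodiesterase inhibitor Ro 20-1724 added with compounds to block cAMP breakdown; nearly all actives have a fitted effect of over 60% in size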
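Cells stably selected in G418 were plated at 2000/well, grown 16-24 hr, then given compounds in DMSO with the PDE inhibitor […] (300 uM solution added) for 30 min at 37C; cAMP was read by HTRF.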
gsp antag: antagonizes gsp, the McCune-Albright syndrome mutation | gsp-mutant cells, cAMP HTRF, 30 min | Potency, µM (highest dose often 76.9 µM), actives largely listed as inhibitors | actives 0.4% (n = 340,000) | AID 624288; calls by dose curve; cell line not stated here;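 also: intracellular cAMP measured with PDE inhibitor Ro 20-1724 present during compound exposure; nearly all actives have a fitted effect of over 65% in size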
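Cells in G418 medium, seeded 16-24 h, 37C; buffer exchange to DPBS + 1 mM CaCl2, 0.5 mM MgCl2, 0.05% BSA; cpds in DMSO + […] (300 uM stock), 30 min 37C; HTRF cAMP detection.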
RXFP1 ag: activates the human relaxin receptor RXFP1. Q9HBX9. HEK293T-RXFP1 cAMP TR-FRET, 30 min; response scale: percent of porcine relaxin response, buffer zero. Potency, µM (series often up to 57.5 µM), actives largely listed as activators. actives 0.3% (n = 370,000). AID 2676; active = well fitted activation curve with a large enough effect; inconclusive = small, poorly fitted or top-dose-only effect; also: nearly all actives have a fitted effect of over 60% in size
Target sequence (Q9HBX9 whole entry, looked up): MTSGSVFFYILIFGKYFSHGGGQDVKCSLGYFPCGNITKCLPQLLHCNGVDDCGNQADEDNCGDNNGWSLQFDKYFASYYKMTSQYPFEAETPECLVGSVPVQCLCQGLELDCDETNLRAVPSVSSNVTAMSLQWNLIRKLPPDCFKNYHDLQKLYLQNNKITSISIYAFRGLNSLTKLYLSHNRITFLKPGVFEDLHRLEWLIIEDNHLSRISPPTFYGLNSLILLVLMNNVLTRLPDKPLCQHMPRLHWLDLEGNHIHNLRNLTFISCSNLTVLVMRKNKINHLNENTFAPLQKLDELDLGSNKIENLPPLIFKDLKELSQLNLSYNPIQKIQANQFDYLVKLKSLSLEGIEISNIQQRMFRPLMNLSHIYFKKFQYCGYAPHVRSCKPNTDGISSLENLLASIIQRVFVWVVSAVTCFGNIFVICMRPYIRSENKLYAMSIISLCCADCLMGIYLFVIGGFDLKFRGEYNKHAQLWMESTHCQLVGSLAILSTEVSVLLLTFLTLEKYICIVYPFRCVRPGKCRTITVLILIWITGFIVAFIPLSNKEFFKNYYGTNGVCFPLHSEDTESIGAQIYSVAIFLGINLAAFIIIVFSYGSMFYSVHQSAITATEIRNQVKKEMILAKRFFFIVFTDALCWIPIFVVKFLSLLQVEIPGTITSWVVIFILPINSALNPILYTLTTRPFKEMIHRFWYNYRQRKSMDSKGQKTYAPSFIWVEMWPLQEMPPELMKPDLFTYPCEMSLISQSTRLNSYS
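cAMP rise read by TR-FRET after 30 min, 37C compound exposure (up to 58 uM) in RXFP1-transfected HEK293 cells with Ro 20174 present. EC50 from Hill-equation fits, with 29 nM porcine relaxin as 100% and buffer as basal.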
RXFP1 antagonist: antagonists of human relaxin receptor RXFP1; Q9HBX9; activity change, negative = inhibition, % at 57.5 µM; actives 0.59% (n = 350,000); HEK293-RXFP1, relaxin-stimulated cAMP HTRF, 30 min; hits give low values;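 active = activity change of -60% or lower, but not beyond a set lower limit; inconclusive = change between -60% and -40%, or beyond the set limit; inactive = change above -40%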
pAkt inh: blocks phosphorylation of Akt; Neuro2A IGF-stimulated pAkt S473 HTRF, 20 min; hits give low values; activity change, % for hits at 50 µM; actives 0.32% (n = 360,000); AID 651550; in the data active = activity change below about -80%; inconclusive = mostly about -51% to -80%
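Neuro2A cells (4,500/well, DMEM with 0.5% FBS) were treated with compound at a single 50 µM final concentration, stimulated with 6 nM IGF for 20 min at 37 °C, and lysed. Phospho-Akt Ser473 was read by HTRF as 665/615 ratio ×10^4.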
Hits are given with their value; - = inactive; ? = inconclusive; . = not tested or not shown; [ ] = dose if it differs, or a comment. Only some compounds are listed: those with a hit (about 1.2% of all), similar ones and a draw of the others.

SMILES	gsp ag	gsp antag	RXFP1 ag	RXFP1 antagonist	pAkt inh
CC(C)(CO)NS(=O)(=O)c1ccc2c(c1)C(=NO)c1cc(S(=O)(=O)NC(C)(C)CO)ccc1-2	7.1µM	-	-	-	-
COc1ccccc1NS(=O)(=O)c1cccc(NC(=O)Nc2ccc(Cl)cc2)c1	-	28µM	-	-	-
COc1cc2c(cc1OC)C(C(C(=O)N(CCc1ccc(OC)c(OC)c1OC)CCc1ccc(OC)c(OC)c1OC)c1ccccc1)=NCC2 (centres undefined)	.	.	.	-	.
O=C(O)c1ccc(-c2ccc(OS(=O)(=O)c3ccccc3F)cc2)cc1	-[15.4 µM]	-	-	-	-
Cc1cccc(-c2nc(CCNC(=O)c3ccccc3Br)cs2)c1	.	.	-	-	.
CSCC[C@H](NC(=O)[C@H](Cc1c[nH]c2ccccc12)NC(=O)CCNC(=O)OC(C)(C)C)C(=O)N[C@@H](CC(=O)O)C(=O)N[C@@H](Cc1ccccc1)C(N)=O	.	.	.	-	.
CCCCCCCNc1cccc(C)c1	-[15.4 µM]	-	-	-	-
CCOc1ccc(CC(=O)N/N=C/c2cccnc2)cc1OCC	-	-	-	-	-
CCOc1ccc(OC(=O)c2c(-c3ccccc3Cl)noc2C)cc1	.	.	-	?	.
CCOc1cc(C(=O)OC(C)C(=O)Nc2ncc(Cl)cc2Cl)ccc1OCC(=O)N1CCOCC1 (centres undefined)	-	50µM	-	-	-
CC(=O)CC/C=C(\C)CC/C=C(/C)CC/C=C(\C)CCC=C(C)C	.	.	.	-	.
CCCCCn1c(=O)[nH]c2cc(C(=O)N3CCN(c4cccc(C(F)(F)F)c4)CC3)ccc2c1=O	.	.	-	.	.
C#CC1(O)CC[C@H]2[C@@H]3CCC4=CCCC[C@@H]4[C@H]3CC[C@@]21C (some centres undefined)	.	.	.	-	.
CCc1ccc(NC(=O)c2ccc(F)c(S(=O)(=O)NCCc3ccc(OC)c(OC)c3)c2)cc1	.	.	-	-	.
Fc1cc(Br)ccc1Nc1c2c(nc3nc(-c4cccs4)nn13)CCCC2	.	.	-	-	.
CCOCCCNC(=O)Nc1cc(C(=O)NCc2ccc(C(C)C)cc2)ccc1N1CCCC1	.	.	-	-	.
O=[N+]([O-])c1cc(-c2nc3nc4ccccc4nc3n2CCc2ccccc2)cc([N+](=O)[O-])c1	-[15.4 µM]	35µM	-	-	-
O=C(Nc1ccc(N2CCCCC2)cc1)c1cncc(Br)c1	-	-	-	-	-
Cc1cccc(CNC(=O)c2ccc(NC(=O)N3CCSc4ccccc43)cc2)c1	.	.	-	-	.
CCNc1nc(SCC(=O)Nc2ccccc2)nc(N2CCOCC2)n1	-[15.4 µM]	-	-	-	-
COC(=O)c1sccc1S(=O)(=O)N(CC(=O)NCc1ccc(C)cc1)c1ccccc1	.	.	-	.	.
COC(=O)c1ccc(NC(=O)CSc2nc(=O)[nH]c3c2CCCC3)cc1	.	.	-	-	.
CCOC(=O)Nc1ccc2c(c1)N(C(=O)CCN1CCN(C)CC1)c1ccccc1S2	-	-	-	-	-
Oc1ccc(/C=N/Nc2nc(-c3ccc(Cl)cc3)cc(C(F)(F)F)n2)cc1	-	?	-	-61	-
Clc1ccc(C(Cn2ccnc2)OCc2ccc(Sc3ccccc3)cc2)c(Cl)c1 (centres undefined)	.	.	.	-	.
SMILES	gsp ag	gsp antag	RXFP1 ag	RXFP1 antagonist	pAkt inh
O=C(Nc1ccc2snnc2c1)Nc1cccc2ccccc12	-	50µM	-	-	-
O=C(CSc1nnc(Cc2ccccc2)n1-c1cccc(Cl)c1)N1CCOCC1	-	-	-	-	-132%
Cc1ccc(S(=O)(=O)CC(O)CN2CCCC2=O)cc1 (centres undefined)	-	-	-	-	-117%
O=C(N/N=C/c1ccc(OC(=O)c2ccccc2Cl)cc1)c1cc(O)cc(O)c1	-[15.4 µM]	-	-	-85	-
Cc1sc(NC(=O)CSc2nnc(-c3ccc(F)cc3)o2)c(C#N)c1C	-	?	-	-	-108%
CCCC12CN3CC(CCC)(CN(C1)C3c1c[nH]c3ccccc13)C2=O (centres undefined)	.	.	-	-	.
COc1ccc(N2CCN(C(=O)CSc3nnc(-c4cc5ccccc5cc4O)n3C)CC2)cc1	?	?	-	-	-
CC(C)CC(=O)Nc1cccc(C(=O)Nc2ccccc2C(=O)O)c1	-	32µM	-	-	-
COc1ccc(OC)c(NC(=O)CSc2nc(O)cc(=O)n2CC(C)C)c1	-	-	.	-80	-
CC(OC(=O)c1ccc2c(c1)OCCO2)C(=O)NC1CCCCC1C (centres undefined)	-[15.4 µM]	-	-	-72	-
COc1ccc(/C=N/NC(=O)c2cc(C)oc2C)cc1OCc1ccccc1	-	12.6µM	-	-	-
CCc1ccc(NC(=O)C2CCCN(S(=O)(=O)c3c(C)noc3/C=C/N(C)C)C2)cc1 (centres undefined)	.	.	-	-	.
COc1ccc(C(=O)NC2CCCCC2)cc1S(=O)(=O)N1CCOCC1	-	-	-	-	-
O=C(/C=C/c1cccc(Cl)c1)c1nc2ccccc2[nH]1	-	-	-	-82.4	-
CC(=O)c1ccc(NC(=O)NCCc2c[nH]c3ccccc23)cc1	.	.	-	-	.
O=C(O)CCNc1cc(N2CCN(C(=O)c3ccco3)CC2)c2noc3c2c1C(=O)c1ccccc1-3	-[15.4 µM]	?	-	-74.7	-
CC1(C)Cc2ccccc2-c2nnc(SCC(=O)N3CCN(c4ccccc4)CC3)n21	-	35µM	-	-	.
Cc1ccccc1CS(=O)(=O)Cc1ccc(C(=O)NCCc2ccc(Cl)cc2)o1	.	.	-	-96	.
O=C(O)c1cc(-c2ccco2)nc2ccc(Br)cc12	?	-	12.6µM	-	-
COc1cc(CN2CCc3nc(N4CCN(c5ncccn5)CC4)ncc3C2)cc(OC)c1OC	.	.	-	-	.
CCc1cccc(-n2nnc(-c3nsc(NC(=O)c4cccs4)n3)c2C)c1	.	.	-	-	.
O=C(Nc1cccc(Br)c1)c1ccc(Cl)c(S(=O)(=O)N2CCOCC2)c1	-	40µM	-	-	-
COc1cc(/C=C2\SC(=O)NC2=O)ccc1Oc1ccc([N+](=O)[O-])cn1	-[15.4 µM]	-	-	-	-
O=C(O)c1ccc(NC(=S)NC(=O)c2ccc(-c3ccccc3)cc2)cc1	-	20µM	-	?	-
Cc1nc2ccc(S(=O)(=O)Nc3cccc(-c4nc5cccnc5s4)c3C)cc2s1	-	35µM	-	-	-
SMILES	gsp ag	gsp antag	RXFP1 ag	RXFP1 antagonist	pAkt inh
COc1ccc(N2CCN(Cc3cccn3-c3nnc(N4CCN(C5CCCCC5)CC4)s3)CC2)cc1	.	.	-	.	.
CCOC(=O)c1ccc2c(c1)sc1nc(-c3ccc(OCC)cc3)cn12	.	.	-	-	.
O=C(c1ccc(S(=O)(=O)Nc2cccc(C(F)(F)F)c2)cc1)N1CCC1	10µM	-	?	-	-
Cc1cc(C(=O)COC(=O)c2ccc(NC(=O)CC#N)cc2)c(C)n1CC(F)(F)F	-	.	.	-	-
Cc1ccc(N(CC(=O)Nc2c(C)n(C)n(-c3ccccc3)c2=O)S(C)(=O)=O)cc1C	-	-	-	-	-108.9%
CCCCCn1c(=O)[nH]c2cc(C(=O)NCCc3ccc(OC)c(OC)c3)ccc2c1=O	-	-	-	-	-
